{
  "source": "PubChem BioAssay (Tox21)",
  "note": "Inconclusive results are not listed. Where a call stands in place of a potency, no number is given. Calls of active or inactive are those of the source. Calls follow the shape of the dose curve; as a rule, active = well fitted cell-killing curve with a large enough effect in the repeat runs; inconclusive = weak or mixed curves, or effect the other way; inactive = flat fitted curve, though single readings scatter. Potency is read from the fitted curve at half-maximal effect.",
  "data": [
    {"assay": "qHTS assay to identify small molecule antagonists of the androgen receptor (AR) signaling pathway using the MDA cell line - cell viability counter screen (AID 743041; also: nearly all actives have a fitted effect of over 45% in size)", "conditions": "MDA-kb2 viability, CellTiter-Fluor, 16 h, cells co-treated with R1881 androgen agonist; series mostly up to 70.3 µM", "excerpt": "National Center for Advancing Translational Sciences [NCATS]\nNIH Chemical Genomics Center [NCGC]\nU.S. Environmental Protection Agency [EPA]\nNational Institutes of Environmental Health Sciences [NIEHS]\nNational Toxicology Program [NTP]\nU.S. Food and Drug Administration [FDA]\nAndrogen receptor (AR), a nuclear hormone receptor, plays a critical role in AR-dependent prostate cancer and other androgen related diseases. Endocrine disrupting chemicals (EDCs) and their interactions with steroid hormone receptors like AR may cause disruption of normal endocrine function as well as interfere with metabolic homeostasis, reproduction, developmental and behavioral functions. To identify the compounds that inhibit AR signaling, MDA-kb2 AR-luc cell line (from ATCC, deposited by Wilson et al.) was used to screen the Tox21 10K compound library. MDA-kb2 AR-luc cell line is human breast carcinoma cell line that was stably transfected with a luciferase reporter gene under control of the MMTV promoter containing response elements for both androgen receptor (AR) and glucocorticoid receptor (GR). The cytotoxicity of the Tox21 compound library against the MDA-kb2 AR-luc cell line was tested in parallel by measuring the cell viability using CellTiter-Fluor assay (Promega, Madison, WI) in the same wells.\nTox21 Assay Protocol Summary:\nMDA-kb2 AR-luc cells were dispensed at 3,000 cells/4 uL/well of culture medium into white wall/solid-bottom 1536-well plates using a Multidrop Combi (ThermoFisher Scientific, Waltham, MA) dispenser. After the assay plates were incubated at a 37C and 0% CO2 for 5 hr, 23 nL of compounds dissolved in DMSO, positive controls or DMSO only was transferred to the assay plate by a Pintool station (Kalypsys, San Diego, CA), followed by addition of 1 uL of agonist (R1881) in culture medium using a Bioraptr Flying Reagent Dispenser (FRD) workstation (Beckman Coulter, Indianapolis, IN, USA). The plates were incubated at a 37C and 0% CO2 for 16 h. After 15.5 h incubation, 1uL of CellTiter-Fluor reagent (Promega) was added using a Bioraptr FRD to each plate for measuring cytotoxicity. The fluorescence intensity was quantified on a ViewLux plate reader (PerkinElmer, Shelton, CT) following 30 min incubation at 37C and 0% CO2.", "values": [
      {"smiles": "CCNCC(O)c1cccc(O)c1", "note": "(stereo not given)", "Potency": "inactive"},
      {"smiles": "COC([CH2][Hg])CNC(=O)c1ccccc1OCC(=O)O", "note": "(stereo not given)", "Potency": "inactive"},
      {"smiles": "C[C@]12CCC(=O)C[C@@H]1CC[C@@H]1[C@@H]2CC[C@@]2(C)[C@H]1CC[C@]2(C)O", "Potency": "inactive"},
      {"smiles": "Cc1nnc2n1-c1ccc(Cl)cc1C(c1ccccc1Cl)=NC2", "Potency": "inactive"},
      {"smiles": "CCC(=O)O[C@]1(c2ccccc2)CCN(C)C[C@H]1C", "Potency": "inactive"},
      {"smiles": "[S]=[Sb](=[S])[S][Sb](=[S])=[S]", "Potency": "inactive"},
      {"smiles": "C[C@]12N[C@H](Cc3ccccc31)c1ccccc12", "Potency": "inactive"},
      {"smiles": "CN[C@@]1(c2ccccc2Cl)CCCCC1=O", "Potency": "inactive"},
      {"smiles": "CCC(N)Cc1c[nH]c2ccccc12", "note": "(stereo not given)", "Potency": "inactive"},
      {"smiles": "CCN1C[C@]2(COC)[C@H](O)C[C@H](OC)[C@@]34[C@@H]5C[C@@]6(O)[C@H](OC(=O)c7ccccc7)[C@@H]5[C@@](OC(C)=O)([C@@H]([C@H](OC)[C@H]23)[C@@H]14)[C@@H](O)[C@@H]6OC", "Potency": "inactive"},
      {"smiles": "C[C@@H]1[C@H]2Cc3ccc(O)cc3[C@]1(C)CCN2C", "Potency": "inactive"},
      {"smiles": "F/C(COc1ccc2c(c1)[nH]c1ccccc12)=C1/CN2CCC1CC2", "Potency": "inactive"},
      {"smiles": "C[C@@H](N)C(=O)c1ccccc1", "Potency": "inactive"},
      {"smiles": "CCN(CC)CCO[C@H]1CC[C@@]2(C)C(=CC[C@@H]3[C@@H]2CC[C@]2(C)C(=O)CC[C@@H]32)C1", "Potency": "inactive"},
      {"smiles": "CCOC(=O)C(O)(c1ccc(Cl)cc1)c1ccc(Cl)cc1", "Potency": "61.8 µM (active)"},
      {"smiles": "O=C(O)/C=C/C(=O)O", "Potency": "inactive"},
      {"smiles": "O=C1C[C@@H]2OCC=C3CN4CC[C@]56c7ccccc7N1[C@H]5[C@H]2[C@H]3C[C@H]46", "note": "(tested in a mixture with another compound)", "Potency": "inactive"},
      {"smiles": "C1CN(P2(N3CC3)=NP(N3CC3)(N3CC3)=NP(N3CC3)(N3CC3)=N2)CCO1", "note": "(stereo not given)", "Potency": "inactive"},
      {"smiles": "CCCCCN(C)CCC(O)(P(=O)(O)O)P(=O)(O)O", "Potency": "inactive"},
      {"smiles": "CCCC(C)C1(CC)C(=O)NC(=O)NC1=O", "note": "(stereo not given)", "Potency": "inactive"},
      {"smiles": "CC[C@H]1[C@@H]2C[C@H]3[C@@H]4N(C)c5ccccc5[C@]45C[C@@H](C2[C@H]5O)N3[C@@H]1O", "note": "(stereo not given in full)", "Potency": "inactive"},
      {"smiles": "C[C@@H]1[C@@H]2Cc3ccc(O)cc3[C@@]1(C)CCN2CC1CC1", "Potency": "inactive"},
      {"smiles": "C[C@]12CCC(=O)C=C1C=C[C@@H]1[C@@H]2CC[C@@]2(C)[C@H]1CC[C@@]2(O)CCC(=O)O", "Potency": "inactive"},
      {"smiles": "CN=C1CN(O)C(c2ccccc2)=c2cc(Cl)ccc2=N1", "Potency": "inactive"},
      {"smiles": "CC(Cc1ccccc1)NC=O", "note": "(stereo not given)", "Potency": "inactive"},
      {"smiles": "C[C@H]1CC[C@]2(NC1)O[C@H]1C[C@H]3[C@@H]4CC[C@H]5C[C@@H](O)CC[C@]5(C)[C@H]4CC[C@]3(C)[C@H]1[C@@H]2C", "Potency": "inactive"},
      {"smiles": "Nc1ccc([N+](=O)[O-])cc1", "Potency": "30.6 µM (active)"},
      {"smiles": "C[C@@H]([C@H](O)c1ccccc1)N(C)C", "Potency": "inactive"},
      {"smiles": "S=C(S)N1CCNCC1", "Potency": "inactive"},
      {"smiles": "C=CCN(C1=NCCN1)c1c(Cl)cccc1Cl", "Potency": "inactive"},
      {"smiles": "O=C(C[C@@H]1NCCC[C@H]1O)Cn1cnc2cc(Br)c(Cl)cc2c1=O", "Potency": "inactive"},
      {"smiles": "C[C@]12CC[C@@H]3c4ccc(OC(=O)N(CCCl)CCCl)cc4CC[C@H]3[C@@H]1CC[C@@H]2OP(=O)(O)O", "Potency": "inactive"},
      {"smiles": "C=CCN1CC[C@]23c4c5ccc(O)c4O[C@H]2[C@@H](O)C=C[C@H]3[C@H]1C5", "Potency": "inactive"},
      {"smiles": "CC1(C)S[C@@H]2[C@H](N)C(=O)N2[C@H]1C(=O)O", "Potency": "inactive"},
      {"smiles": "CCCCCCC(=O)O[C@H]1CC[C@H]2[C@@H]3CC[C@H]4CC(=O)C=C(C)[C@]4(C)[C@H]3CC[C@]12C", "Potency": "inactive"},
      {"smiles": "C[C@]12CC[C@H](OS(=O)(=O)O)CC1=CC[C@@H]1[C@@H]2CC[C@]2(C)C(=O)CC[C@@H]12", "Potency": "inactive"},
      {"smiles": "c1cc2c(c(NC3=NCCN3)c1)CCCC2", "Potency": "inactive"},
      {"smiles": "Cc1ccccc1-n1c(CF)nc2ccc(N)cc2c1=O", "Potency": "inactive"},
      {"smiles": "CC(C)(O)[C@@H]1[C@H]2OC(=O)[C@@H]1[C@]1(O)C[C@H]3O[C@]34C(=O)O[C@H]2[C@]14C", "Potency": "inactive"},
      {"smiles": "CCNC1(c2cccs2)CCCCC1=O", "note": "(stereo not given)", "Potency": "inactive"}
    ]}
  ]
}
